An excerpt weighted towards active compounds, which were near 12% of everything screened.
JMJD2A Tudor inh: inhibitors of human JMJD2A Tudor domain | Potency, µM (series often up to 114 µM), for inactives: at the highest dose activity change, negative = inhibition, most hits filed as inhibitors | AlphaScreen JMJD2A-Tudor / H3K4me3 peptide binding | hit rate 4.4% among 390,000 | O75164; note: % is set by controls: 0 for no effect and ±100 for the full control effect; nearly all actives have a fitted effect of over 50% in size
Target sequence (O75164 whole entry, looked up, the tested form may be a part): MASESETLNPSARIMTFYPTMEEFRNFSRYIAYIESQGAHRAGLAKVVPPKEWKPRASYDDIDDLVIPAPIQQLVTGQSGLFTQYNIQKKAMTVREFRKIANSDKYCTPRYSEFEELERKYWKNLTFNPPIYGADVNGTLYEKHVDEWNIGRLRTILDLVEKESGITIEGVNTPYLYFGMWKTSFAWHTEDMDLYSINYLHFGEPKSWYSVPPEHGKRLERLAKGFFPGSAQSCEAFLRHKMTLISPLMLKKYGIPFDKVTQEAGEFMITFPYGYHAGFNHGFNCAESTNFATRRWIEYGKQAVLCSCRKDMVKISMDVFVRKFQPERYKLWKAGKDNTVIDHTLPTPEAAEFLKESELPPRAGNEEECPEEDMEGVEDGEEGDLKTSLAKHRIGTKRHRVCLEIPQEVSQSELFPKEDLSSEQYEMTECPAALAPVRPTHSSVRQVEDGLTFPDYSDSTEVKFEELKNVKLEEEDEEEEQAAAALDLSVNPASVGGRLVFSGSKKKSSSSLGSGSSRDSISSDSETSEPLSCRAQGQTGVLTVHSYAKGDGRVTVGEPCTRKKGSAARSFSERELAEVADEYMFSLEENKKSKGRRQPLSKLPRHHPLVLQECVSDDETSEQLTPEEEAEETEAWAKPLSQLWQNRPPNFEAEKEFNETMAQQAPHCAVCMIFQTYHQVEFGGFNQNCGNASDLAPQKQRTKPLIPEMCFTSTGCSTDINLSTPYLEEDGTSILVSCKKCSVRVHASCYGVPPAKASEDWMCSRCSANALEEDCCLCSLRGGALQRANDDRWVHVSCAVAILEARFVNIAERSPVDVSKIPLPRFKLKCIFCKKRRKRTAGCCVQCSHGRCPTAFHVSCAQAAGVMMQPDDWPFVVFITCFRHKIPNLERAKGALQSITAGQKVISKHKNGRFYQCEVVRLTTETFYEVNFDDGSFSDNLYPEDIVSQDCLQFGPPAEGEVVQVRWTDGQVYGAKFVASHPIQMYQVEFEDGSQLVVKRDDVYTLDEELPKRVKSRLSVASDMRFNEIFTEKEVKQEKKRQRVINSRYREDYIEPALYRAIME
HP1b binding inh: HP1-beta chromodomain-methylated histone interaction inhibition; P83916; AlphaScreen HP1-beta / biotin-H3K9me3 peptide binding; Potency, µM (top dose mostly 114 µM), without a hit: at the highest dose activity change, negative = inhibition, hits mostly inhibitors; hit rate 0.56% among 390,000; AID 540317; note: nearly all actives have a fitted effect of over 70% in size
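AlphaScreen: HP1-beta (50 nM) preformed 30 min with biotin-H3(1-18)K9me3 peptide (50 nM) in PBS pH 7.4, 0.01% Tween-20. Compound added for 30 min at RT, then streptavidin donor/nickel chelate acceptor beads (10 ug/mL) for 30 min.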
BAZ2B inh: blocks human BAZ2B; Q9UIF8; AlphaScreen BAZ2B-H3K14Ac peptide displacement; Potency, µM (series often up to 114 µM), for the others: at the top dose activity change, negative = inhibition, hits mostly inhibitors; hit rate 4.4% among 360,000; AID 504333; note: % is set by controls: 0 for no effect and ±100 for the full control effect; nearly all actives have a fitted effect of over 60% in size
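Multi-concentration screen (max 110 uM) measuring displacement of acetylated histone H3 peptide from BAZ2B by AlphaScreen, using 50 nM protein, 50 nM peptide and 10 ug/mL streptavidin donor plus Ni-chelate acceptor beads.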
G9a inh: blocks human histone lysine methyltransferase G9a. G9a H3K9 monomethylation, AlphaScreen, 2 h. Potency, µM (highest dose often 102 µM), without a hit: at the highest dose activity, negative = inhibition, actives largely listed as inhibitors. Q96KQ7. AID 504332. hit rate 8.8% among 350,000; note: % is set by controls: 0 for no effect and ±100 for the full control effect; nearly all actives have a fitted effect of over 75% in size
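Enzyme 20 nM + cpd, 15 min RT; add b-H3K9 pep 500 nM / SAM 20 uM; 2 h RT; anti-H3K9me1 Ab 0.5 ug/mL + SA donor / anti-rabbit acceptor beads 20 ug/mL each, 10 min; AlphaScreen read.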
Sfp PPTase inh: inhibitors of Bacillus subtilis Sfp phosphopantetheinyl transferase; Q9F4F7; Biochemical Sfp PPTase activity, qHTS; Potency, µM, for inactives: largest response in the series, negative = inhibition, actives largely listed as inhibitors; hit rate 3.5% among 310,000; AID 1490;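 note: the enzyme is Sfp with the accession as filed and its product quenches rhodamine fluorescence; 0% = enzyme reaction without inhibitor and -100% = no enzyme wells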
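Reaction rates are the 30-min fluorescence difference (ex 525, em 598 nm) in wells containing 15 nM Sfp, 5 uM rhodamine-CoA and 12.5 uM BHQ-2-YbbR at pH 7.6 with 10 mM MgCl2.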
* = called active by the depositor; ? = inconclusive; . = no result given; ! = repeats disagree; [ ] = dose if it differs, or a comment. Calls come from the whole dose curve; as a rule, active = well fitted curve in the direction sought with a large enough effect; inconclusive = small, poorly fitted or top-dose-only effect, or another doubt; inactive = no such curve, though single readings can be large; an effect the other way counts as inactive or inconclusive. Potency is the fitted concentration of half-maximal effect.

SMILES | JMJD2A Tudor inh | HP1b binding inh | BAZ2B inh | G9a inh | Sfp PPTase inh
CCCOc1nc2c(c(=O)n(C)c(=O)n2C)n1Cc1cccc2ccccc12 | -20% | 31% | . | ? | -24%
O=C(O)COc1ccc(/C=C/C(=O)c2ccc(C3CCCCC3)cc2)cc1 | -34% | -2% | -16% | 22µM* | -11%
Cc1cc(C)cc(NC(=O)CCn2c(=S)[nH]c3ccccc3c2=O)c1 | -11% | 29% | -3% | 64% | -10%
O=c1c2cn(Cc3ccc(F)cc3)c3ccccc3c-2nn1Cc1ccc(F)cc1 | -22% | -11% | 4% | 32µM* | -1%
Nc1nc2n(n1)C(c1ccco1)CC(c1ccc(F)cc1)N2 (configuration not stated) | -23% | 45% | 8% | -3% | 16%
O=[N+]([O-])c1cc(S(=O)(=O)N2CCCC2)ccc1N/N=C1/CCCc2ccccc21 | ? | ? | 3.5µM* | 4.5µM* | 7%
Cn1c2ccccc2c(=O)c2c(=O)n(Cc3ccco3)c(-c3ccc(Cl)cc3Cl)nc21 | . | . | -15% | -27% | 8.9µM*
O=c1cc(O)c2c(=O)n(C3CCCCC3)c3ccccc3c2o1 | -31% | 30% | ? | ? | -5%
COc1ccc(S(=O)(=O)N2CCCCC2)cc1NC(=O)CCNC(=O)c1ccccc1Cl | -11% | 17% | 3% | 10%[2.33 µM] | .
CCc1nnc2n1N=C(c1ccccc1)CS2 | -1% | 31% | -29% | -76% | 5%
C=CCn1c(=O)/c(=C/c2ccc(C)o2)s/c1=C(/C#N)C(=O)c1ccccc1 | -18% | ? | 11µM* | ? | ?
CC[N+]1(C)CCC(O)(/C=C/c2ccccc2)C(C(=O)/C=C/c2ccccc2)C1 (configuration not stated) | 40µM* | 71µM* | . | . | .
CCCN(Cc1cc2cc(C)ccc2[nH]c1=O)C(=O)c1cccc(Cl)c1 | 1% | 52% | -2% | -29%[59 µM] | .
CC1CCN(C(=O)c2ccc3c(Cl)c4c(nc3c2)CCCC4)CC1 | -5% | 24% | . | -2% | -12%
C/C(=N\NC(=O)c1c[nH]c2ccccc12)c1ccccn1 | 50µM* | 39% | 10µM* | 16% | 29%
O=C(NC1CCCC1)c1ccc([N+](=O)[O-])s1 | -26% | 32% | -26% | -2%[59 µM] | -16%
O=C1c2ccccc2C(=O)C12OC2c1cccc2ccccc12 (configuration not stated) | -24% | 12% | 1% | 6.3µM* | 28µM*
CCOC(=O)c1nc(NCc2ccccc2F)c2ccccc2n1 | -5% | 17% | -30% | -1% | 8%
COc1ccc(N2CCN(Cc3nnc(-c4cccc(Br)c4)o3)CC2)cc1 | 79µM* | ? | 45µM* | 11µM* | .
CCOc1ccccc1NC(=O)N1CCC(NC(=O)c2cccc(C)c2)CC1 | -32% | 4% | 13% | 32µM* | -25%
COc1cccc(/C=N/Nc2ccc([N+](=O)[O-])cn2)c1O | ? | 414% | 40µM* | 95% | 10%
COc1ccc(Cl)cc1NS(=O)(=O)c1cc(Br)cnc1N | -19% | 28% | -11% | . | 14%
Cc1cc(OCC[N+]2(C)CCCCC2)nc2ccccc12 | 40µM* | -19% | -11% | ? | 19%
CCC(=O)Nc1ccc(C(=O)COC(=O)CCN2C(=O)C3CC=CCC3C2=O)cc1 (configuration not stated) | -23% | -10% | 13% | 50µM* | .
COc1ccc(OC)c(NC(=O)CSc2sc3c(O)cc(=O)[nH]c3c2C#N)c1 | 16µM* | ? | ? | ? | -24%
SMILES | JMJD2A Tudor inh | HP1b binding inh | BAZ2B inh | G9a inh | Sfp PPTase inh
O=C(CC(=O)c1ccccc1)Nc1ccc(Cl)cc1 | -1% | 67% | 4% | 6% | 23%
CC(C)CCn1c(SCc2ccc(Cl)cc2)nc2c1c(=O)[nH]c(=O)n2C | -21% | -32% | -26% | 14µM* | 45µM*
COc1cnc(-c2ccccn2)nc1Oc1ccc(Cl)cc1 | -31% | 13% | 32µM* | . | 2%
COc1cc(C(O)C(=O)O)ccc1O (configuration not stated) | 1% | 39% | -5% | 11µM*! | 7%
CCc1ccc(OCC(=O)NC(=S)Nc2ccc(F)cc2)c(Br)c1 | -17% | 29% | 3%[57.1 µM] | 7% | 18%
CCOC(=O)c1c(-c2ccccc2)csc1NC(=O)/C(C#N)=C/c1ccc(O)c(OC)c1 | -32% | ? | ? | 40µM* | ?
CCOC(=O)NC(NS(=O)(=O)c1ccccc1)(C(=O)OCC)C(F)(F)F (configuration not stated) | -14% | -2% | 0% | 4%[59 µM] | -4%
Cc1c(Br)c(=O)oc2c(Br)c(O)ccc12 | -8% | 7% | -3% | -47% | -2%
CN(Cc1ccccc1)C(=O)c1nc[nH]c1C(=O)N1CCc2ccccc2C1 | -18% | 28% | 9% | 10%[0.501 µM] | .
C=C1c2c(Cl)ccc(O)c2C(O)=C2C(=O)[C@]3(O)C(O)=C(C(N)=O)C(=O)C(N(C)C)C3C(O)C12 (some centres not stated) | . | . | . | ? | -49%
O=C(NCc1ccncc1)c1cnccn1 | -5% | 41% | 3% | 25%[59 µM] | 19%
COc1ccccc1C(=O)NC(=S)Nc1cc(C(=O)O)ccc1C | -3% | -2% | 1% | 45µM* | -28%
Cc1cc(NC(=O)CSc2ccc(F)cc2)no1 | -4% | 42% | -10% | 16%[59 µM] | 14%
CC(C)(C)c1cc(CCC(=O)NNC(=S)NC(=O)c2ccccc2)cc(C(C)(C)C)c1O | ? | 8% | -34% | 28µM* | 56µM*
CCN1CCN(CCn2c(=S)[nH]c3ccccc3c2=O)CC1 | -30% | 31% | 3% | ? | 1%
CN1CCN(/N=C/c2nc(-c3ccc(Cl)cc3)n3ccccc23)CC1 | ? | -19% | 50µM* | 16µM* | 13%
COC(=O)c1ccc(/C=C/c2ccc3cccc(OC(C)=O)c3n2)cc1 | -1% | 55% | 6% | -6%[59 µM] | 18µM*
COc1ccc(NC(=O)C2CCCN(c3nn4c(=O)cc(C)nc4s3)C2)c(OC)c1 (configuration not stated) | -7% | 43% | ? | 64%[59 µM] | 13%
O=C(NC(=O)N1CCN(C(c2ccccc2)c2ccccc2)CC1)c1ccccc1 | -28% | 10% | -13% | 0%[12.7 µM] | 7%
COC(=O)C1=C(CS(=O)(=O)c2ccccc2)NC(=O)NC1c1ccccc1 (configuration not stated) | -19% | 23% | -12% | 16% | 9%
CCN1CCN(CC(=O)c2cc(Cl)ccc2Cl)CC1 | -18% | 24% | -24% | 14µM* | -12%
N#C/C(=C\c1ccc(O)c([N+](=O)[O-])c1)c1nc2ccccc2s1 | 20µM* | ? | 25µM* | 4µM* | -25%
Cc1ccc(N(C(=O)C2CCCC2)C2C=CS(=O)(=O)C2)cc1C (configuration not stated) | -12% | 6% | -6% | 3%[12.7 µM] | 3%

Screening results (PubChem BioAssay)
